Laboratory results taken from article PMC4336329 (PLoS ONE, 2015).
The campaign covered roughly 310,000 compounds. About 2,200 (0.71%) showed an effect of 50% or more. Effects have a minus sign here. The sample as a whole holds a higher share of strong results than the screen did.

target: human ether-à-go-go-related gene (hERG) potassium channel (human, UniProt Q12809); experiment: primary screen, population patch clamp on CHO cells stably expressing hERG; higher = less effect of the substance
Sequence (Q12809 whole entry, looked up): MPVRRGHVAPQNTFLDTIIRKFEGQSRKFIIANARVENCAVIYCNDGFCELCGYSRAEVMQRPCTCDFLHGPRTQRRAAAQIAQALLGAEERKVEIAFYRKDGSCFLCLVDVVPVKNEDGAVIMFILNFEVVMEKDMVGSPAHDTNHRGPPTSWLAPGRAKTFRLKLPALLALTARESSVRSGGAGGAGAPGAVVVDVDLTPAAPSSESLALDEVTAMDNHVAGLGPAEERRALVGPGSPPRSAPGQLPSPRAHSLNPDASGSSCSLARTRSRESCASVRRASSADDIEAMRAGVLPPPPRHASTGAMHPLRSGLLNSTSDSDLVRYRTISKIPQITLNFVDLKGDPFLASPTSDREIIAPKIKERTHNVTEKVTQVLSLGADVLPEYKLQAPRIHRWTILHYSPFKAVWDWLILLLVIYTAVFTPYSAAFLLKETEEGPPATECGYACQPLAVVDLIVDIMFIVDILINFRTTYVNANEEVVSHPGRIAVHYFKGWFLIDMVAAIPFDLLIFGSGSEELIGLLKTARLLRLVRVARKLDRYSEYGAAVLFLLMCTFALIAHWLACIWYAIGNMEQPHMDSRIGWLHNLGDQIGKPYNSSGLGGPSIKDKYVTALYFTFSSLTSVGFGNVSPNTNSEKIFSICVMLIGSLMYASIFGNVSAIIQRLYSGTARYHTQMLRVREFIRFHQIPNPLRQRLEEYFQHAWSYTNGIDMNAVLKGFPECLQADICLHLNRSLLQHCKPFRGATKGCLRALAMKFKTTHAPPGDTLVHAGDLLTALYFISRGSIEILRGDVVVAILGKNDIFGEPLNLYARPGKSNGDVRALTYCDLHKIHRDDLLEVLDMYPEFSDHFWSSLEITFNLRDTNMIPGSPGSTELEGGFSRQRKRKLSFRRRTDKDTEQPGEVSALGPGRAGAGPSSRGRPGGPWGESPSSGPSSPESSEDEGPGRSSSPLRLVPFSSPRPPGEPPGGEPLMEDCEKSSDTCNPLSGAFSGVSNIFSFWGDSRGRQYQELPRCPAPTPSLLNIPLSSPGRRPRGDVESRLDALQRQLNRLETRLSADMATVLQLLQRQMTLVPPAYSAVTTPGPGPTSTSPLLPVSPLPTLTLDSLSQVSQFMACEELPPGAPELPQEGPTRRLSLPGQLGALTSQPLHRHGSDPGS

SMILES	hERG current change (%, negative = inhibition) at 1uM
Oc1[nH]c2ccccc2c1C1=NCCCCC1	3.28%
COc1ccccc1/C=C/CN1CCCC(CO)(CCc2ccccc2)C1 (stereo not drawn)	-31.4%
CCCCN(CC)CCNC(=O)c1cc2c(=O)[nH]c3ccccc3c2n1C	11.5%
CCC(NC(=O)OCc1ccccc1)C(=O)Oc1ccc2ccc(=O)oc2c1 (stereo not drawn)	18.8%
O=C(CN1C(=O)CSC1=O)N1CCCC(Nc2ccc(F)cc2)C1 (stereo not drawn)	11.5%
O=C(N1CCOCC1)N1c2ccccc2CC(N2CCOCC2)c2ccccc21 (stereo not drawn)	17%
CCOC(=O)/C(C#N)=N/Nc1ccccc1C#N	11.2%
CC(C)c1ccc(NC(=O)c2ccc(NC3=NC4CS(=O)(=O)CC4S3)cc2)cc1 (stereo not drawn)	-0.0656%
COc1cccc(CC2(CO)CCCN(Cc3cn(C)c4ccccc34)C2)c1 (stereo not drawn)	-54.8%
Cl.Cn1c2c(c3ccccc31)CCN1CCC[C@]21c1ccccc1	12.1%
COc1cccc(C(=O)N2CCN(C3CCCCC3)CC2)c1.O=C(O)C(=O)O	6.64%
CCOC(=O)N1CCN(C(=O)/C(=C/c2ccc(Br)cc2)NC(=O)c2ccc(OC)cc2)CC1	-81.5%
CCOC(=O)N1CCC(N2CCN(c3cc(C)ccc3C)CC2)CC1	-32.2%
O=C1CC2(CCN(C(=O)c3ccc(F)cc3)CC2)Oc2ccccc21	-42.2%
COc1cc(C(C)=O)ccc1OCCN1CCC(Cc2ccccc2)CC1.O=C(O)C(=O)O	-93.3%
COc1ccc(S(=O)(=O)N2CCCC2CNC(=O)C(=O)Nc2ccc(C)cc2)cc1 (stereo not drawn)	-0.606%
O=C(NCCc1ccc(Cl)cc1)c1cccnc1	9.38%
CCOC(=O)c1sc(-c2ccccc2)nc1C	9.24%
COc1ccc(C(=O)CCN2CCN(c3ccc(OC)cc3)CC2)cc1	-74.1%
CCC(CC)c1nnc(NC(=O)c2ccc(N3CCCCC3)c([N+](=O)[O-])c2)s1	-9.23%
CC(=O)N/C(=N/c1nc(C)cc(C)n1)Nc1ccc(C)cc1C	4.11%
CCCCN1C(=O)NC(=O)/C(=C/c2cnc(SC)nc2)C1=O	7.6%
CCn1c(-c2cc(-c3ccc(C)c(C)c3)nc3ccccc23)n[nH]c1=S	16.2%

SMILES	hERG current change (%, negative = inhibition) at 1uM
Cn1c(CCN2CCOCC2)nc2cc(NS(=O)(=O)c3ccccc3)ccc21	6.09%
Fc1ccc(CSc2ccc3nnc(-c4ccccn4)n3n2)cc1	-92.9%
CN(C)CCNC(=O)/C(=C/c1ccc(-c2ccc(Cl)cc2Cl)o1)NC(=O)c1ccccc1	-7.71%
O=C(/C=C/c1ccccc1Cl)N1CCN(c2ncccn2)CC1	7.12%
COc1ccc(-c2nc(-c3ccc4c(c3)OCO4)[nH]c2-c2ccc(OC)cc2)cc1	14.7%
Cl.OC(COCc1ccccc1)CN1CCN(Cc2ccc3c(c2)OCO3)CC1 (stereo not drawn)	-0.707%
Cc1ccc(-c2cc(C(=O)N3CCN(C(=O)c4ccco4)CC3)[nH]n2)cc1C	14.4%
COc1ccccc1CCc1nnc(CCC(=O)N(C)Cc2cccc3cnccc23)o1	-53.3%
Cc1ccc(CN2CCN(Cc3cccn3-c3ccc(Cl)cn3)CC2CCO)o1 (stereo not drawn)	0.259%
COc1cccc(CNS(=O)(=O)c2c(C(=O)N3CCCCCC3)c(C)n(C)c2C)c1	7.52%
COc1ccc(-n2ccnc2CN2CCCC(CO)(Cc3cccc(OC)c3)C2)cc1 (stereo not drawn)	0.509%
CCOc1ccc(CN(C)CC(O)COC(c2ccc(OC)cc2)c2ccc(OC)cc2)cc1 (stereo not drawn)	-81.9%
Br.O=C(CN1CCCCC1CO)c1ccc(OC(F)F)cc1 (stereo not drawn)	-21.3%
CCN1CCC(n2nccc2NC(=O)c2ccccc2Cl)CC1	10.5%
CCOCCCNS(=O)(=O)c1ccc(NC(=O)C2CC(=O)N(c3ccc(C)cc3)C2)cc1 (stereo not drawn)	11.4%
Cc1cccc(-n2c(C)nc3cc(C(=O)N4CCC5(CC4)OCCO5)ccc32)c1	-14.2%
COc1ccc(CN2CCC(CO)(CCOc3ccccc3)CC2)cc1C	-77.6%
COc1cc(OC)cc(C(C)=O)c1	14.7%
COC(=O)c1cc(Br)c(=O)n(Cc2ccc(OC)c(OC)c2)c1	16.7%
CC1OC2(OC1C)C(=O)Nc1ccccc12 (stereo not drawn)	6.93%
OCC1(Cc2ccccc2)CCCN(Cc2cnn(-c3ccccc3)c2)C1 (stereo not drawn)	-27.4%
CS(=O)(=O)Nc1ccc(C(=O)N2CCN(c3ccccc3F)CC2)cc1	-69.2%
